Source: PubChem BioAssay
CYP2C19 act – cytochrome P450 2C19 (human) activation; AID 1025; activation factor at 5 µM; 96,000 tested, under 10 active; recombinant CYP2C19, luciferin-H EGE luminescence; hits give high values; 0 = fully inhibited enzyme, 1 = untreated enzyme;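 active = activation factor of at least 2 at 5 µM in the primary screen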
Target sequence (P33261 whole entry, looked up): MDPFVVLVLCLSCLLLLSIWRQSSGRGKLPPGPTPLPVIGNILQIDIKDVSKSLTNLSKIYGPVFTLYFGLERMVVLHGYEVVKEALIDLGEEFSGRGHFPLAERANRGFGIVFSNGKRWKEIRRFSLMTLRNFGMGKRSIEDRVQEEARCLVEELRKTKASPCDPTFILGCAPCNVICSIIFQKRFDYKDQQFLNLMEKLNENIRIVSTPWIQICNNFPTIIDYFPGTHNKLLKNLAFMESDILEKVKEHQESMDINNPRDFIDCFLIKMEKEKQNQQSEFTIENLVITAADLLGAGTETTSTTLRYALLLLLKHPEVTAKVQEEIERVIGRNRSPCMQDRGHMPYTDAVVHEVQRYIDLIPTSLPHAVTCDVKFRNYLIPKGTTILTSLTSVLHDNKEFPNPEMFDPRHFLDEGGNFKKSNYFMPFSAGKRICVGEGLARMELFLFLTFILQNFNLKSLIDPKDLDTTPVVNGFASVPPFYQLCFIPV
PLAP act – activates human placental alkaline phosphatase; P05187; purified PLAP enzyme, luminescent substrate read-out; hits give high values; activation fold at 20 µM; 96,000 tested, 1.2% active; in the data active = activation fold above about 2
CYP2C19 inh – blocks human cytochrome P450 2C19. P33261. CYP2C19 Supersomes, luciferin-H EGE luminescence, 30 min. inhibition, % at 5 µM. 96,000 tested, 21% active. AID 778;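 active = CYP2C19 inhibition above a set limit at 5 µM in the primary screen, cut at about 50% in these data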
CYP2C9 inh – blocks human cytochrome P450 2C9 | P11712 | CYP2C9 Supersomes, luciferin-H conversion, luminescence | inhibition, % at 5 µM | 96,000 tested, 20% active | AID 777;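 active = blocking of liver enzyme CYP2C9 beyond about 50% at 5 µM, limit read from the data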
CYP2C9 activ – increases human cytochrome P450 2C9 activity; AID 1024; activation factor at 5 µM; P11712; 96,000 tested, 1.4% active; recombinant CYP2C9, luciferin-H conversion, luminescence; hits give high values; factor 1 = untreated enzyme, 0 = blocked;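 active = activation factor of 2 or more for CYP2C9 at a 5 µM dose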
Large screens that a line does not name were inactive. Most compounds without a hit are left out; they make up all but 31% or so of the library.

C=CCN1C(=O)NC2(O)C(=O)c3ccccc3C12O (stereo not drawn)	none
CCc1cccc(NC(=O)Cc2cn(C)c3ccccc23)c1	CYP2C9 activ 2.8
O=C(CCNS(=O)(=O)c1ccc(Cl)cc1)NCc1ccccn1	none
O=C(c1cccc(Cl)c1)N(Cc1cccs1)C1CCS(=O)(=O)C1 (stereo not drawn)	none
O=C(/C=C/c1ccccc1)N1CCN(c2ccc([N+](=O)[O-])c(N3CCOCC3)c2)CC1	CYP2C9 inh 72
O=C(Nc1ccc(S(=O)(=O)N2CCOCC2)cc1)c1ccc(CN2CCc3ccccc3C2)cc1	CYP2C9 inh 55
CCCCOC(=O)Nc1ccc(C)c(Cl)c1	none
COc1ccc(NC(=O)C2CCCN(S(=O)(=O)c3cnc[nH]3)C2)cc1 (stereo not drawn)	CYP2C9 inh 62
O=C(Nc1ccccc1Cc1ccccc1)C1CC(=O)N(c2ccc3c(c2)OCCO3)C1 (stereo not drawn)	CYP2C19 inh 64, CYP2C9 inh 76
COc1cc(Cl)c(S(=O)(=O)NCc2ccccn2)cc1Cl	PLAP act 2.3, CYP2C19 inh 81
O=C(CSc1nnc(-c2cccs2)n1-c1cccc(Cl)c1)c1cccc2c1OCCO2	CYP2C19 inh 72.0, CYP2C9 inh 84.9
Cn1c(=O)cc(SCC(=O)N2CCN(c3ccccc3)CC2)c2ccccc21	CYP2C19 inh 51
CC(C)(C)C(=O)NC1(C(F)(F)F)C(=O)Nc2c1c(=O)[nH]c(=O)n2Cc1ccco1 (stereo not drawn)	none
CCC(C)C(=O)Nc1cc(C(=O)OC)cc(C(=O)OC)c1 (stereo not drawn)	CYP2C9 inh 61
O=C(NCc1ccc2c(c1)OCO2)C1CC(=O)N(CCc2ccccc2)C1 (stereo not drawn)	CYP2C9 inh 77
Cn1c(=O)n(CCc2ccccc2)c(=O)c2c1nc1n2CCN1Cc1ccco1	none
O=C(Nc1ccc(Oc2ccccc2)cc1)C1CCCN(c2ncccn2)C1 (stereo not drawn)	none
CCCCOC(=O)Nc1cc(OC)c(Cl)cc1OC	CYP2C19 inh 98, CYP2C9 inh 61
CCOC(=O)c1cc(C)n(S(=O)(=O)c2ccc(C)cc2)c1C	none
CCC(=O)N1CCN(c2ccc(Cl)cc2NC(=O)c2ccc3c(c2)OCCO3)CC1	CYP2C9 inh 71.0
COC(=O)C1=C(C)NC(C)=C(C(=O)OC)C1c1ccc(NC(C)=O)cc1	CYP2C9 inh 52
N#Cc1ccc(NC(=O)c2sc3cc(C(F)(F)F)cnc3c2-c2cccs2)cc1	CYP2C9 inh 62
CCOc1ccc2c3c(c(=O)oc2c1OCC)CCCC3	none
CCC(C)[C@H](NC(=O)NCc1ccccc1)C(=O)O (stereo partly drawn)	none
CC(=O)Nc1ccc(S(=O)(=O)n2cnc3cc(C)c(C)cc32)cc1	CYP2C19 inh 100, CYP2C9 inh 78
CCC(Sc1nc2c(cnn2-c2ccc(Cl)cc2)c(=O)[nH]1)C(=O)OC (stereo not drawn)	none
CC1(C(=O)NC2CCCC2)CCC(=O)N1Cc1ccc2c(c1)OCO2 (stereo not drawn)	none
O=C(c1c(F)cccc1F)N1CCN(c2cccc(C(F)(F)F)c2)CC1	CYP2C19 inh 94, CYP2C9 inh 80
COc1cccc(C2CC(=O)NC3=C2C(=O)CCC3)c1 (stereo not drawn)	none
CS(=O)(=O)Nc1ccc(C(=O)Nc2ccccc2C(=O)N2CCCC2)cc1	none
O=C(NC1CCCCC1)C1CCN(S(=O)(=O)c2cccs2)CC1	none
Cc1nn(-c2ccccc2)c(Cl)c1C(=O)NCC(C)C	CYP2C19 inh 69, CYP2C9 inh 63
COc1ccc(NC(=O)C2CCCN(S(=O)(=O)c3cccs3)C2)cc1OC (stereo not drawn)	none
Cc1cc(=O)oc2cc(OCC(=O)N3CCCC(C)C3)ccc12 (stereo not drawn)	none
Cc1ccc(NC(=O)CSc2nnc(-c3ccco3)c(-c3ccco3)n2)cc1	CYP2C19 inh 98, CYP2C9 inh 95
COc1ccc(OCCSc2nc3ccccc3n2CC(=O)O)cc1	none
C=CCn1c(=O)c2ccccc2n2c(SCc3cc(=O)n4ccsc4n3)nnc12	none
CCOc1cc(S(=O)(=O)N(CC)CC)ccc1Br	CYP2C19 inh 94.9
O=C1c2ccccc2C(=O)N1Cc1nc2ccccc2o1	CYP2C19 inh 64.3
CC1CCCC(C)N1CC(O)COCC1COc2ccccc2O1 (stereo not drawn)	none
Cn1c(=O)[nH]c(=O)c2c1nc(N1CCOCC1)n2CC(O)COc1ccccc1 (stereo not drawn)	CYP2C9 inh 75
CC(O)(CS(=O)(=O)Cc1ccccc1)C(=O)Nc1cccc(C(F)(F)F)c1 (stereo not drawn)	none
O=c1oc2ccccc2n1CCn1c2ccccc2c2nc3ccccc3nc21	CYP2C19 inh 78, CYP2C9 inh 64
CCCCCCCNC(=O)COc1ccc2c(c1)C(=O)CC(C)(C)O2	CYP2C19 inh 88, CYP2C9 inh 96
CCn1c(CSc2nc3ccccc3n2C)nc2ccccc21	CYP2C19 inh 86.1
CCOC(=O)C1=C(c2cccc(Oc3ccccc3)c2)NC(=S)NC1C (stereo not drawn)	CYP2C19 inh 100, CYP2C9 inh 99
Cn1c(SCC(=O)NCCc2ccccc2)nnc1-c1ccncc1	none
O=c1sc2ccccc2n1CCCOc1ccccc1	CYP2C9 inh 62
COc1ccc(NC2(c3ccc(Cl)cc3)C(=O)c3ccccc3C2=O)cc1	none (no result: CYP2C19 act, CYP2C19 inh, CYP2C9 inh, CYP2C9 activ)
Cc1ccn2c(C(=O)N/N=C\c3cccs3)c(C)nc2c1	CYP2C9 inh 52
CN1CCN(CP(=O)(N2CCOCC2)N2CCOCC2)CC1	none
COc1ccc(S(=O)(=O)NCC(c2cccnc2)N2CCN(c3ccccc3)CC2)cc1C (stereo not drawn)	CYP2C19 inh 73, CYP2C9 inh 86
COc1ccc(N(CC(=O)N2CCc3ccccc3C2)S(=O)(=O)c2c(C)nn(C)c2C)cc1	CYP2C19 inh 91.1, CYP2C9 inh 64.4
COc1cccc(CNc2cc(CSc3ccc(Cl)cc3)nc(C)n2)c1	PLAP act 2, CYP2C19 inh 94.4, CYP2C9 inh 95.7
Cc1ccc(SC(C)C(=O)Nc2cccc(N(C)S(C)(=O)=O)c2)cc1 (stereo not drawn)	CYP2C19 inh 61, CYP2C9 inh 83
O=C(NCc1ccccc1)N(Cc1nc2ccccc2c(=O)[nH]1)C1CCCC1	CYP2C9 inh 53
CC(C)OCCCn1c(=S)[nH]c2cc3c(cc2c1=O)OCO3	none
O=C(CCn1c(=O)[nH]c2ccccc2c1=O)N1CCN(c2cccc(C(F)(F)F)c2)CC1	CYP2C19 inh 67
N#CC1=C(N)SC(N)=C(C#N)C1c1ccoc1	none
N#C/C(=C\c1cc([N+](=O)[O-])c(N2CCCCC2)cc1N1CCCCC1)c1nn(-c2ccccc2)c(N)c1C#N	CYP2C19 inh 69, CYP2C9 inh 97
COc1ccc(Cn2nc(C)cc2C)cc1OC	none
CCCc1cc(C(=O)NCCc2ccc(OC)c(OC)c2)no1	CYP2C19 inh 94, CYP2C9 inh 68
Cc1cccc(N(C(=O)Cn2nnc3ccccc32)C(C(=O)NC(C)(C)C)c2ccsc2)c1C (stereo not drawn)	none
O=C(Cc1csc(N2CCOCC2)n1)N/N=C/c1ccc(F)cc1	none
Cc1ccc(OCC(=O)N(Cc2ccc(N(C)C)cc2)C2CCS(=O)(=O)C2)cc1 (stereo not drawn)	CYP2C19 inh 54, CYP2C9 inh 68
CN1CCN(CCCn2cnc3c(=O)oc4ccccc4c32)CC1	none
